Data as given in PubChem BioAssay (Tox21).
Results filed as inconclusive are left out. Calls of active or inactive are those of the source. Unless noted, the call rests on the fitted dose curve; in most records, active means well fitted curve in the direction sought with a large enough effect in the repeat runs; inconclusive means weak or mixed curves; inactive means no such curve, though single readings can be large; an effect the other way counts as inactive or inconclusive.

What was measured:
[1] = A CellTox Green Cytotoxicity Assay to monitor cytotoxicity in HepG2 cells - 8 hour (AID 1224890); further: nearly all actives have a fitted effect of over 45% in size
In short: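 First, HepG2 cells (600/well) mixed with reagent were plated; second, after 5 h at 37 C they received compounds via pintool; third, fluorescence was measured at 0 h through 40 h at 8 h intervals.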

[2] = qHTS assay to identify small molecule antagonists of the estrogen receptor alpha (ER-alpha) signaling pathway using the BG1 cell line in the presence of 0.1 nM 17-beta-estradiol - cell viability counter screen (AID 1259241); further: nearly all actives have a fitted effect of over 40% in size
In short: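 CellTiter-Fluor read (30 min, 37C) on ER-alpha/ERE-luc VM7Luc4E2 cells; 22 hr compound treatment; agonist 0.1 nM E2 final; same-well multiplex.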

[3] = qHTS assay to identify small molecule antagonists of the androgen receptor (AR) signaling pathway using the MDA cell line in the presence of 0.5 nM R1881 - cell viability counter screen (AID 1259242); further: nearly all actives have a fitted effect of over 45% in size
In short: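 qHTS format. MDA-kb2 (MMTV-luc, AR/GR responsive) + cpd + 0.5 nM R1881 final, 16 hr 37C/0% CO2 → CellTiter-Fluor 30 min → fluorescence intensity.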

[4] = qHTS assay to identify small molecule HDAC inhibitors (AID 1259364);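 further: wild-type HCT-116 cells with endogenous class I/II HDAC activity; top concentration of the series differs between compounds; nearly all actives have a fitted effect of over 45% in size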
In short: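 Quantitative high-throughput format: overnight-seeded HCT-116 cells got compounds for 2 hr at 37C; HDAC-Glo I/II reagent added, 30 min RT, luminescence measured.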

[5] = qHTS assay to identify small molecule HDAC inhibitors - cell viability counter screen (AID 1259365); further: series mostly up to about 92 µM; nearly all actives have a fitted effect of over 50% in size
In short: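 To flag cytotoxic hits, 1,500 wild-type HCT-116 cells per well, plated the day before, receive test compounds for 2hr at 37 C before CellTiter-Glo reagent and a luminescence read.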

[6] = qHTS assay to identify small molecule agonists of the sonic hedgehog signaling (Shh) pathway - cell viability counter screen (AID 1259366); further: nearly all actives have a fitted effect of over 50% in size
In short: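 Fluorescence from CellTiter-Fluor reports live cells in this counter screen. NIH/3T3-derived Gli1-Luc reporter cells receive test compounds for 24hr at 37C; reagent goes in at 23hr.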

[7] = qHTS assay to identify small molecule antagonists of the sonic hedgehog signaling (Shh) pathway - cell viability counter screen (AID 1259367); further: nearly all actives have a fitted effect of over 55% in size
In short: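 Conditioned medium drove Shh signaling in 3T3 Gli1-Luc cells exposed to compounds at 37C and 5% CO2. Viability was determined from CellTiter-Fluor fluorescence, with reagent incubated 1 hr after 23 hr of treatment.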

[8] = molecular target: Estrogen receptor beta (Homo sapiens) (UniProt Q92731); test: qHTS assay to identify small molecule agonists of the estrogen receptor beta (ER-beta) signaling pathway (AID 1259377; active means well fitted activation curve with a large enough effect in the signal ratio in the repeat runs, not every such curve was filed as active; the % refers to the signal ratio)
Estrogen receptor beta (Homo sapiens), sequence (Q92731 whole entry, looked up): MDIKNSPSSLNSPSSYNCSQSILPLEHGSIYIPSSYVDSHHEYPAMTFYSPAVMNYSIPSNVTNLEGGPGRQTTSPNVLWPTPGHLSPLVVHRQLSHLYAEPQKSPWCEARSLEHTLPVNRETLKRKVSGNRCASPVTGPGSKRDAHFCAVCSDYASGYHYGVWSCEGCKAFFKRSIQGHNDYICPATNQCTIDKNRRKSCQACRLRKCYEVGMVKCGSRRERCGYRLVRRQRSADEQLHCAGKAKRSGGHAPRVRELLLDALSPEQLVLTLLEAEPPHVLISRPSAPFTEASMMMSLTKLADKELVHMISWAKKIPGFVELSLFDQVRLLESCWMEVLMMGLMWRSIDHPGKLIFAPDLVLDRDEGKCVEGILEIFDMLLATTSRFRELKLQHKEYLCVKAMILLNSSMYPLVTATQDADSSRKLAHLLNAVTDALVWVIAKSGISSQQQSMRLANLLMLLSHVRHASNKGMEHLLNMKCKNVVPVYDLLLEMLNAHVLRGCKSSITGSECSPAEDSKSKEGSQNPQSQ
In short: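 Screening used GripTite ER-beta-UAS-bla cells held in 2% charcoal-stripped FBS medium. After overnight (16 hr) compound incubation at 37C, beta-lactamase activity was detected with a FRET substrate by fluorescence.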

[9] = molecular target: Estrogen receptor beta (Homo sapiens) (UniProt Q92731); test: qHTS assay to identify small molecule antagonists of the estrogen receptor beta (ER-beta) signaling pathway (AID 1259378; active means well fitted inhibition curve with a large enough effect in the signal ratio in the repeat runs, not every such curve was filed as active; the % refers to the signal ratio)
In short: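 ER-beta-UAS-bla HEK293T (GripTite) cells in 2% charcoal-stripped FBS medium were preincubated 6 hr at 37C, dosed with compound, then stimulated with 1 nM E2 (final) for 16 hr; beta-lactamase reporter read by B/G FRET fluorescence after 2 hr substrate loading.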

[10] = qHTS assay to identify small molecule agonists of the androgen receptor (AR) signaling pathway in the presence of an antagonist - cell viability counter screen (AID 1259379);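 further: MDA-kb2 human breast cancer cells carrying an MMTV luciferase reporter; series mostly up to about 92 µM; nearly all actives have a fitted effect of over 25% in size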
In short: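 Nilutamide-containing (3.0uM final) MDA-kb2 cultures, 3,000 cells/well, were treated with compounds across 15 concentrations. After 16 hr at 37C with no CO2, cell viability was determined by CellTiter-Fluor fluorescence in the luciferase assay wells.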

[11] = qHTS assay to identify small molecule agonists of the estrogen receptor beta (ER-beta) signaling pathway - cell viability counter screen (AID 1259380); further: nearly all actives have a fitted effect of over 30% in size
In short: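 Steps: plate ER-beta-UAS-bla HEK293T cells, rest 6 hr; add compounds in DMSO; incubate 16 hr at 37C, 5% CO2; add FRET substrate 2 hr; add CellTiter-Glo, wait 30 min at room temperature; read luminescence.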

[12] = qHTS assay to identify small molecule antagonists of the estrogen receptor beta (ER-beta) signaling pathway - cell viability counter screen (AID 1259382); further: series mostly up to about 92 µM; nearly all actives have a fitted effect of over 55% in size
In short: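 Viability is scored by CellTiter-Glo luminescence (30 min, room temperature) in ER-beta-UAS-bla HEK293T wells already read for reporter fluorescence. Compound exposure lasts 16 hr at 37C alongside 1nM 17-beta-estradiol in charcoal-stripped serum medium.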

[13] = qHTS assay to identify small molecule agonists or antagonists of the thyroid stimulating hormone receptor (TSHR) signaling pathway - wild type cell line counter screen (AID 1259384; calls by dose curve)
In short: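 Wild-type HEK293 cells were plated 18 h at 37 C/5% CO2, pin-dosed with compound plus Ro20-1724 medium, held 30 min at room temperature, then given cAMP-d2 and anti-cAMP-cryptate; fluorescence was read after 1 h. Fifteen concentrations, triplicate.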

[14] = qHTS assay to identify small molecule phospholipidosis (PLD) inducers (AID 1259344; active means well fitted curve in the direction sought with a large enough effect; an effect the other way counts as inactive or inconclusive)
In short: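 After 4 h attachment on collagen I, HepG2 cells were dosed with compound alongside LipidTOX Red, kept 24 h at 37 C, fixed, and imaged for lamellar phospholipid pits.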

[15] = qHTS assay to identify small molecule agonists of the sonic hedgehog signaling (Shh) pathway (AID 1259368; calls by dose curve;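 further: NIH/3T3-derived 3T3Gli1-Luc cells carrying a stable Gli1-driven firefly luciferase reporter; series mostly up to about 92 µM; nearly all actives have a fitted effect of over 15% in size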)
In short: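 Quantitative high-throughput format using a Gli1-driven firefly luciferase reporter line derived from NIH/3T3 cells. After a 24 hr compound treatment at 37 C and 5% CO2, luminescence reported Gli1 response element activity.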

[16] = qHTS assay to identify small molecule antagonists of the sonic hedgehog signaling (Shh) pathway (AID 1259369; calls by dose curve; further: nearly all actives have a fitted effect of over 45% in size)
In short: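 Stable Gli1-Luc reporter NIH/3T3 clone; quantitative HTS in stimulated mode with conditioned medium. Luminescence measured after 24hr compound treatment at 37 C.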

[17] = molecular target: Estrogen receptor (Homo sapiens) (UniProt P03372); test: qHTS assay to identify small molecule antagonists of the estrogen receptor alpha (ER-alpha) signaling pathway using the BG1 cell line in the presence of 0.1 nM 17-beta-estradiol (AID 1259244); further: nearly all actives have a fitted effect of over 50% in size
Estrogen receptor (Homo sapiens), sequence (P03372 whole entry, looked up): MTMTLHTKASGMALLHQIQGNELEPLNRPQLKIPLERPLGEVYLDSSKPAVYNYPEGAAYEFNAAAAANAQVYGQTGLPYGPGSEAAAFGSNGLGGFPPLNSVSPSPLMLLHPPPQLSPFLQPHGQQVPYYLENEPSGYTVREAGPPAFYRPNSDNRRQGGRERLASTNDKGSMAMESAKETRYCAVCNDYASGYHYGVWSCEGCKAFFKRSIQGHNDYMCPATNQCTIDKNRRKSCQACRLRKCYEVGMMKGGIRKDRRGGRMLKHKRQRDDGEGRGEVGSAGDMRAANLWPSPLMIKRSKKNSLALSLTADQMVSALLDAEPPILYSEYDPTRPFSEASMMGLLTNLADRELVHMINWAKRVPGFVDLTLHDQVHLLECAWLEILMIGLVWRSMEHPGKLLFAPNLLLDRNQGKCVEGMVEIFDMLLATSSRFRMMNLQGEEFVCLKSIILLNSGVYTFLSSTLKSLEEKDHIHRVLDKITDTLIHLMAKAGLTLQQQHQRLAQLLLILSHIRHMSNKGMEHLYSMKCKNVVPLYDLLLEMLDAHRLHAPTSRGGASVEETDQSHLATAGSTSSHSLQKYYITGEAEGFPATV
In short: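 Reporter is a stably transfected luciferase under four estrogen responsive elements in VM7Luc4E2 cells expressing native full-length ER-alpha; inhibition of 0.1 nM (final) 17beta-estradiol-driven signal over 22 h is read by luminescence.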

[18] = molecular target: Estrogen receptor (Homo sapiens) (UniProt P03372); test: qHTS assay to identify small molecule agonists of the estrogen receptor alpha (ER-alpha) signaling pathway in the presence of an antagonist (AID 1259383; calls by dose curve; further: top concentration of the series differs between compounds; nearly all actives have a fitted effect of over 15% in size)
In short: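 Readout was ERE-driven luciferase luminescence in VM7Luc4E2 cells, which express full-length ER-alpha endogenously. Compounds were tested at 15 concentrations for 22hr alongside 10.0nM ICI-182,780 (final concentration).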

[19] = molecular target: Androgen receptor (Homo sapiens) (UniProt P10275); test: qHTS assay to identify small molecule agonists of the androgen receptor (AR) signaling pathway in the presence of an antagonist (AID 1259381; calls by dose curve; further: nearly all actives have a fitted effect of over 15% in size)
Androgen receptor (Homo sapiens), sequence (P10275 whole entry, looked up): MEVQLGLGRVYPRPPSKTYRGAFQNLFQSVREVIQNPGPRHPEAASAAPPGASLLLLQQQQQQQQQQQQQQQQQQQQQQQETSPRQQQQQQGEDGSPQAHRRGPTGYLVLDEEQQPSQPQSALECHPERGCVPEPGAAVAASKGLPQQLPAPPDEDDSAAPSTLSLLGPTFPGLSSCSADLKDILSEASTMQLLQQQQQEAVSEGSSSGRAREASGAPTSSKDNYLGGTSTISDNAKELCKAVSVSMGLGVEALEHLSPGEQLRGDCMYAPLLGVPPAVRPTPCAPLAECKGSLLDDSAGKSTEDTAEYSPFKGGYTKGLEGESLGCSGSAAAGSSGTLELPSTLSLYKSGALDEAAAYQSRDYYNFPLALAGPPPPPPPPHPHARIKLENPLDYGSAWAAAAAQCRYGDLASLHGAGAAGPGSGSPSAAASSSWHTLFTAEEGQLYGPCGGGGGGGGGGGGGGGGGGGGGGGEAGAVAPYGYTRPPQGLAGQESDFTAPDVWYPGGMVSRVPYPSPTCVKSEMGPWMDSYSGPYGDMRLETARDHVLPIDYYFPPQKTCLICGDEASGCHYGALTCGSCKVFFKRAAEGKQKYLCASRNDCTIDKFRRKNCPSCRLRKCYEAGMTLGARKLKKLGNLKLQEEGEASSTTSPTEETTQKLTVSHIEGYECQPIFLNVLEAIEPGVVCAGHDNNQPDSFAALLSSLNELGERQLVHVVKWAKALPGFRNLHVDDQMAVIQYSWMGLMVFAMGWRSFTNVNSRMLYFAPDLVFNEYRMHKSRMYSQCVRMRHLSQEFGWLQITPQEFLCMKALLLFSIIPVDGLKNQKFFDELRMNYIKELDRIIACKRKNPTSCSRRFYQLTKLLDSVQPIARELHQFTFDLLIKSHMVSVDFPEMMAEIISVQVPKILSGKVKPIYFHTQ
In short: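 Reporter-gene luminescence from MDA-kb2 cells exposed 16hr at 37C (0% CO2) to 15-point compound titrations with 3.0uM final nilutamide as AR antagonist.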

Measured: Potency

CC(C)CNCC(C)C
inactive: [1] | [2] | [3] | [4] | [5] | [6] | [7] | [8] | [9] | [10] | [11] | [12] | [13]

O=C(O)CCCc1ccccc1
inactive: [2] | [3] | [14] | [4] | [5] | [6] | [7] | [15] | [16] | [8] | [10] | [11] | [12] | [13]

CCCCCCCCCCCCN(CCCCCCCCCCCC)CCCCCCCCCCCC
inactive: [1] | [2] | [3] | [4] | [5] | [6] | [7] | [15] | [10] | [11] | [12] | [13]

COC(=O)c1cc(C(=O)OC)cc(S(=O)(=O)O)c1
inactive: [1] | [2] | [3] | [4] | [5] | [6] | [7] | [16] | [8] | [9] | [10] | [11] | [13]

COC(=O)CCSCCC(=O)OC
inactive: [1] | [2] | [3] | [4] | [5] | [7] | [15] | [9] | [10] | [11] | [12]

CC(C)CCCC(C)N (stereo not given)
inactive: [1] | [3] | [17] | [14] | [4] | [5] | [6] | [7] | [15] | [16] | [8] | [9] | [10] | [11] | [12] | [18] | [13]

CC(C[N+](C)(C)C)OC(N)=O (stereo not given)
inactive: [2] | [3] | [17] | [14] | [4] | [5] | [6] | [7] | [15] | [8] | [9] | [10] | [11] | [12] | [18]

NS(=O)(=O)c1ccccc1Cl
inactive: [1] | [2] | [3] | [4] | [5] | [6] | [7] | [15] | [10] | [11] | [12] | [13]

Nc1ccccc1S(=O)(=O)O
inactive: [1] | [2] | [3] | [5] | [6] | [7] | [15] | [16] | [8] | [9] | [10] | [11] | [12] | [13]

CCc1cccc2c(CCO)c[nH]c12
inactive: [1] | [2] | [3] | [5] | [6] | [7] | [16] | [8] | [9] | [10] | [11] | [19] | [12] | [13]
